eIF4H inh: human eIF4H binding inhibitors, primary screen, translation initiation inhibitor project, biochemical, uHTS, fluorescence polarization; eIF4H fluorescence polarization binding assay; inhibition, % at 35 µM; hit rate 0.94% among 290,000;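 note: calls also rest on retests at 20 µM and on dose response follow-up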
eIF4E-4G inh: eIF4E–eIF4G protein interaction inhibitors, primary screen, biochemical, uHTS, TR-FRET, eIF4GI fragment | Eukaryotic translation initiation factor 4E (Mus musculus) + Eukaryotic translation … | TR-FRET eIF4E-eIF4GI(517-606) binding, 2 h | inhibition, % at 21.7 µM | hit rate 0.37% among 220,000 | AID 782, 2007;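 active = inhibition above about 30%, limit read from the data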;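 note: 0% = full FRET control wells and 100% = background wells lacking eIF4GI fragment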
EBV gp42 block: Epstein-Barr virus gp42 inhibitors, primary screen, biochemical, uHTS, fluorescence polarization; hit rate 0.42% among 220,000; AID 1085, 2008; Fluorescence polarization binding assay, mP read-out; inhibition, % (tested at 21.74 µM); in the data active = inhibition above about 50%
PABP1 MLLE inh: inhibitors of PABP1 MLLE–PAM2 peptide binding, primary screen, biochemical, fluorescence polarization, FITC-PAM2, GST-MLLE; hit rate 0.36% among 360,000; Polyadenylate-binding protein 1 (Homo sapiens), P11940; inhibition, % at 20 µM; AID 588489, 2011; in the data active = inhibition above about 35%, passing the limit was not always enough;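 note: plate controls were DMSO wells with GST-MLLE for no effect and wells lacking GST-MLLE protein for full effect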
Target sequence (P11940 whole entry, looked up): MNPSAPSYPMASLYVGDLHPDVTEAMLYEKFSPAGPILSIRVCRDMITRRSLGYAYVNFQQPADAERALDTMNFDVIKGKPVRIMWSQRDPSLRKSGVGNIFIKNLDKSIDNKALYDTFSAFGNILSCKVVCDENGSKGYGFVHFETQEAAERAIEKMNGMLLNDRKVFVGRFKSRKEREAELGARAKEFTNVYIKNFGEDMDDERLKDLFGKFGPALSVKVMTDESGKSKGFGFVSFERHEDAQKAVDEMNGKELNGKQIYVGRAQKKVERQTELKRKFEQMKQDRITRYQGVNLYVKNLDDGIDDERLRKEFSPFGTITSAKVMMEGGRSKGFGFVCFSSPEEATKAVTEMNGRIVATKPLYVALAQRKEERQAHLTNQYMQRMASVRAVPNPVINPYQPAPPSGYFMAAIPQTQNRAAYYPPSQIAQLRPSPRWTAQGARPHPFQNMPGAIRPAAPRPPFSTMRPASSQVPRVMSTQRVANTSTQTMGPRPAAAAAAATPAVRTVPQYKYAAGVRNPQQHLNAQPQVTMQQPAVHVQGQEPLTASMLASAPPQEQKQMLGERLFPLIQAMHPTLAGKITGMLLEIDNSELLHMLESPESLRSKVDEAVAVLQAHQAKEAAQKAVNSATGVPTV
PABP FP inh: PABP poly(A) RNA binding inhibitors, primary screen, biochemical, fluorescence polarization, uHTS; AID 2014, 2009; calls only at 35 µM; Polyadenylate-binding protein 1 (Homo sapiens), P11940; hit rate 1% among 290,000;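 note: calls also rest on retests at 20 µM and on dose response follow-up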
The depositor's hits bear a star; i = inactive; u = inconclusive; x = not tested or not shown; + = active, no number; [ ] = dose if it differs, or a comment. Sampled rows, rich in hits. Any-hit rate of the full collection: about 1.7%. Unless noted, the rule behind the calls is not given here.

SMILES | eIF4H inh | eIF4E-4G inh | EBV gp42 block | PABP1 MLLE inh | PABP FP inh
CC1(c2nnc(-c3ccc(F)cc3)o2)CC(c2ccc([N+](=O)[O-])cc2)=NO1 (configuration not stated) | 1 | 3 | -6 | 10 | i
O=C(C[n+]1ccc(C(=O)NCCCO)cc1)c1cccc(Br)c1 | -5 | -4 | -20 | -3 | i
Cc1cccc(C)c1NC(=O)COC(=O)c1c2c(nc3ccccc13)/C(=C\c1ccc3c(c1)OCO3)CCC2 | u | 9 | 98* | i | i
COc1ccc(C(=O)C[n+]2ccc3ccccc3c2C)cc1 | 91* | -1 | -10 | 5 | +
Cc1cc(C)cc(NS(=O)(=O)c2ccc(NC(=S)NC(=O)c3cccs3)cc2)c1 | 5 | 3 | 9 | 34 | i
O=C(CN1CCOCC1)Nc1ccc2c(c1)CCC2 | -6 | -9 | -8 | -1 | i
Nc1ccc(/C=C/C(=O)c2cccs2)cc1 | 65* | 1 | -58 | -113 | i
CCc1ccc(OCC(=O)Nc2cccc3c2CCCC3)cc1 | u | 0 | 0 | 4 | +
CSc1ccccc1NC(=O)C1(C)CCN1C(=O)Cc1ccc(-c2ccccc2)cc1 (configuration not stated) | x | x | x | 1 | x
Cc1noc(C)c1C(=O)OCC(=O)NCc1ccc(Cl)cc1 | x | x | x | -12 | x
O=C(O)c1ccccc1/C=N/NC(=O)c1cc(-c2ccco2)nc2ccccc12 | 82* | 45* | 59* | -25 | +
CC(CS(=O)(=O)c1cccc2cccnc12)N1CCCCC1 (configuration not stated) | 53* | 4 | -11 | 31 | +
Cc1c(-n2cccc2C=O)cccc1[N+](=O)[O-] | -6 | 86* | -6 | 1 | i
COC(=O)CC1=C(C(=O)OC)C(c2ccncc2)C(C#N)=C(N)O1 (configuration not stated) | 109 | -16 | 0 | 3 | +
O=c1c2c([N+](=O)[O-])cc([N+](=O)[O-])cc2sn1-c1ccc(Br)cc1 | -1 | 33*[fluorescence artefact?] | -9 | 3 | i
Cc1nc2scc(-c3ccccc3)c2c(=O)n1N=C1C=CC(=O)C=C1 | 71* | 5 | -8 | x | +
O=[N+]([O-])c1ccc2c(c1Nc1ccccc1Cl)=NC1(CCCCC1)N=2 | 0 | 8 | 3 | -5 | i
CC(C)(C)CC(=O)Nc1ccc(-c2nnc3n2CCCCC3)cc1 | 78* | x | x | 3 | +
Cc1cc(C(=O)O)ccc1-n1c(C)cc(/C=C(/C#N)C(=O)Nc2ccccc2)c1C | 63* | 5 | 7 | 4 | +
COc1ccc(-c2nnc(NC(=O)Cc3ccccc3)s2)c(OC)c1 | 2 | -1 | -9 | 4 | i
COC(=O)c1sc(NC(=O)c2ccoc2C)nc1C | 3 | 3 | -12 | 0 | i
O=C(c1ccccc1)N1CCN(C(=S)NCc2ccc3c(c2)OCO3)CC1 | 7 | 19 | -16 | -120 | i
COc1ccc(S(=O)(=O)Cc2ccc(C(=O)O)o2)cc1 | -15 | x | x | 5 | i
CN1CCC(N(C)S(=O)(=O)c2ccc(NC(=O)COc3cccc(C(F)(F)F)c3)cc2)CC1 | x | x | x | -5 | x
O=C1CCC(=O)N1c1ccc(-c2nc3ccccc3s2)cc1 | 61* | 1 | 7 | 2 | i
SMILES | eIF4H inh | eIF4E-4G inh | EBV gp42 block | PABP1 MLLE inh | PABP FP inh
CN(c1cccc(NC(=O)c2cccc([N+](=O)[O-])c2)c1)S(C)(=O)=O | -6 | -2 | -7 | 8 | i
CCOC(=O)c1c(O)cc(C)[nH]c1=O | -8 | -5 | -5 | 10 | i
O=[N+]([O-])c1cc2oc3c(c2c(C=NCc2ccncc2)c1O)CCCC3 | 102 | 13 | 13 | 14 | +
CCCCn1c(N)c(C(=S)NC(=O)CC(C)(C)C)c(=O)n(C)c1=O | -1 | -9 | -11 | 48* | i
O=C(NC(=S)Nc1nc(-c2ccccc2)cs1)c1cccnc1 | -6 | -5 | -2 | 17 | i
CCOc1ccccc1N(C(=O)c1snc(C(N)=O)c1N)C(C(=O)NC1CCCC1)c1cccs1 (configuration not stated) | -5 | x | x | 59* | i

Assay outcomes (PubChem)
